From PubChem BioAssay (Tox21) come the findings set out here.

SMILES strings stand for the structures. Inconclusive results are not listed. Values without a mark were called inactive. Calls of active or inactive are those of the source. Unless noted, the call rests on the fitted dose curve; in most records, active means well fitted curve in the direction sought with a large enough effect in the repeat runs; inconclusive means weak or mixed curves; inactive means no such curve, though single readings can be large; an effect the other way counts as inactive or inconclusive.

Experiment [1] is described as follows: qHTS assay to identify aromatase inhibitors - cell viability counter screen (AID 743084;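 further: cells stimulated with testosterone during compound exposure; nearly all actives have a fitted effect of over 55% in size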; further: potency means the concentration at half of the fitted maximal effect). (qHTS replaces the single test concentration by a dilution series.)
The target of experiment [2] is Aryl hydrocarbon receptor (Homo sapiens) (UniProt P35869). The experiment can be described thus: qHTS assay to identify small molecule that activate the aryl hydrocarbon receptor (AhR) signaling pathway (AID 743085).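 Further: HG2L7.5c1 human HepG2 liver cells with stably integrated DRE-driven firefly reporter; series mostly up to about 70 µM; nearly all actives have a fitted effect of over 15% in size.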 In a few lines:
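Luminescence read-out: ONE-Glo reagent, 30 min at room temperature, in HG2L7.5c1 HepG2 reporter cells treated 24 h at 37C. Viability was measured beforehand by CellTiter-Fluor fluorescence after 30 min at 37C.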

Experiment [3] in a line: qHTS assay to identify small molecule that activate the aryl hydrocarbon receptor (AhR) signaling pathway - cell viability counter screen (AID 743086). Further: nearly all actives have a fitted effect of over 45% in size. Further: potency means the concentration at half of the fitted maximal effect. In short, it runs like this: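 HepG2-AhR-luc (HG2L7.5c1) cells, 4000/well, treated 24 h at 37 C with compound; viability measured as CellTiter-Fluor fluorescence after 30 min in the same wells as the luciferase read.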
In experiment [4] the target is Peroxisome proliferator-activated receptor gamma (Homo sapiens) (UniProt P37231). The experiment can be described thus: qHTS assay to identify small molecule agonists of the peroxisome proliferator-activated receptor gamma (PPARg) signaling pathway (AID 743094; active means well fitted activation curve with a large enough effect in the signal ratio in the repeat runs, not every such curve was filed as active; the % refers to the signal ratio). In short, it runs like this: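 Reporter activation was scored by fluorescence of cleaved LiveBLAzer B/G substrate (1 h, room temperature) in PPARg-bla HEK293H cells previously treated 17 h at 37C with DMSO-dissolved compounds.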

Experiment [5] can be described thus: qHTS assay to identify small molecule phospholipidosis (PLD) inducers (AID 1259344; active means well fitted curve in the direction sought with a large enough effect; an effect the other way counts as inactive or inconclusive). In a few lines:
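Read-out is LipidTOX Red fluorescence (ex 595/em 615) imaged in HepG2 cells after 24 h compound exposure at 37 C, with Hoechst nuclear counterstain (ex 352/em 461) allowing per-cell normalisation.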

For experiment [6], the target named is Nuclear receptor subfamily 1 group I member 2 (Rattus norvegicus) (UniProt Q9R1A7). The experiment can be described thus: Rat pregnane X receptor (rPXR) activation by small molecules, qHTS assay (AID 1346983). Further: nearly all actives have a fitted effect of over 20% in size. Particulars: rPXR luciferase reporter cells, One-Glo luminescence, 24 h; max activation: active compounds read high. In short, it runs like this:
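Cell-based rPXR activation assay: rPXR cells, 2,000 per well, rested 5hr at 37 C, then exposed to compounds in DMSO for 24 hr at 37 C. Luciferase activity read by One-Glo luminescence after 30 min at room temperature.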

In experiment [7] the target is Nuclear receptor subfamily 1 group I member 2 (Homo sapiens) (UniProt O75469). The experiment can be described thus: CYP3A4 induction through human pregnane X receptor (PXR) by small molecules, qHTS assay (AID 1346984). Further: nearly all actives have a fitted effect of over 40% in size. Further: potency means the concentration at half of the fitted maximal effect. In a few lines:
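Induction measured in HepG2-based DPX-2 cells co-expressing human PXR and a CYP3A4 promoter-driven luciferase. After a 24-hour compound exposure, cells received CYP3A4 luciferin substrate at 3uM final for 3 hours, and light output was then recorded.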

For experiment [8] the target is unchanged. The experiment can be described thus: Human pregnane X receptor (PXR) activation by small molecules, qHTS assay (AID 1346985). Further: nearly all actives have a fitted effect of over 40% in size. Further: potency means the concentration at half of the fitted maximal effect. In short, it runs like this: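 DPX-2 cells (HepG2 co-transfected with a PXR response element and a CYP3A4-promoter luciferase construct) were seeded at 2,000 per well, rested 5 hr at 37C, then exposed to DMSO-dissolved compounds for 24 hr. Activation was read as luciferase luminescence.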
On the % scale 0 is the no-effect control and ±100 the full control effect.

Peroxisome proliferator-activated receptor gamma (Homo sapiens), sequence (P37231 whole entry, looked up): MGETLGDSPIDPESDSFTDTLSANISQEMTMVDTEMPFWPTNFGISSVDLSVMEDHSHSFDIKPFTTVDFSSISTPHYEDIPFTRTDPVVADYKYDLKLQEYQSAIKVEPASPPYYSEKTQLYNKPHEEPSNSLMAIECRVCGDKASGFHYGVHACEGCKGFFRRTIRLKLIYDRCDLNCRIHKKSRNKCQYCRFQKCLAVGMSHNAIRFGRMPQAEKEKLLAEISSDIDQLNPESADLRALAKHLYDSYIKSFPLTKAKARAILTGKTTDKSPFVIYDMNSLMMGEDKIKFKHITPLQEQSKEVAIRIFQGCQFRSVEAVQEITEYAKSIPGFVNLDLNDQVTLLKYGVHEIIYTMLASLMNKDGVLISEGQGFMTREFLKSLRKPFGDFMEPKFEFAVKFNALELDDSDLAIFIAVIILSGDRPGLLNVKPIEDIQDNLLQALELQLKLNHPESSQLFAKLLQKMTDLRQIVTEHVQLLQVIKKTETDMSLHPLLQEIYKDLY
Nuclear receptor subfamily 1 group I member 2 (Rattus norvegicus), sequence (Q9R1A7 whole entry, looked up): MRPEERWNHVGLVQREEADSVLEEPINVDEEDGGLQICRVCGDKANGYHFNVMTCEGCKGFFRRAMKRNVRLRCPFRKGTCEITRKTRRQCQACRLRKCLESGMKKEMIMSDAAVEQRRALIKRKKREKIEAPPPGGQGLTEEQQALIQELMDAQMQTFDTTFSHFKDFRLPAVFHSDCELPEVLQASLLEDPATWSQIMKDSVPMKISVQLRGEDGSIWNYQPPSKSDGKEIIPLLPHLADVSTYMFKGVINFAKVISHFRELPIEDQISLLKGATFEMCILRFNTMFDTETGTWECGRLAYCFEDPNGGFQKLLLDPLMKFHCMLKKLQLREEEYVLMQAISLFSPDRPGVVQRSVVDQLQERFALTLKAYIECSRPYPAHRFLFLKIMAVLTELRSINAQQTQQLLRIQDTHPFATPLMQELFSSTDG
Aryl hydrocarbon receptor (Homo sapiens), sequence (P35869 whole entry, looked up): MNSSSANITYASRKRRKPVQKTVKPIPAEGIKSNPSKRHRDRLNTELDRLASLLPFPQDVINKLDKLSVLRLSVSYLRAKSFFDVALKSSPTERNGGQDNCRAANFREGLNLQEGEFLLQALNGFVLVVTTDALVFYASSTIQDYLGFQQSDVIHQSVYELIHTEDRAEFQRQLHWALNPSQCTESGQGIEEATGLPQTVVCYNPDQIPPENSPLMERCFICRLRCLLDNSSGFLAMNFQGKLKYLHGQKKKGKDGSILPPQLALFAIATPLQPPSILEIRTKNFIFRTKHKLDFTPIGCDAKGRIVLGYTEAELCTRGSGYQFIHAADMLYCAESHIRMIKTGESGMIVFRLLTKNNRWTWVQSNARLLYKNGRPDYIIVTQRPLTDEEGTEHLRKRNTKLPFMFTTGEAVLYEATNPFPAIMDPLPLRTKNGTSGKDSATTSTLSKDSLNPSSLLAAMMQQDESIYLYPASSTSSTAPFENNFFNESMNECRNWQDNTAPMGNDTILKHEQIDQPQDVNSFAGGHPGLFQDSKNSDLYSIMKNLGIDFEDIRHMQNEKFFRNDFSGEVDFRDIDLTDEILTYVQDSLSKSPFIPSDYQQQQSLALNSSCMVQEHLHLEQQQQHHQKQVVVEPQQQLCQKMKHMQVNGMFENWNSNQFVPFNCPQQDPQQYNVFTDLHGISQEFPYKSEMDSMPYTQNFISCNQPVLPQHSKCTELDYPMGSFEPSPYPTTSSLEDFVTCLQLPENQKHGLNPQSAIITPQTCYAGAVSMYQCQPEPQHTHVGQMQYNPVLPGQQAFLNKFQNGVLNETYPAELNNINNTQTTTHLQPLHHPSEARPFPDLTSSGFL

Take `Nc1nc2[nH]cc(CCc3ccc(C(=O)N[C@@H](CCC(=O)O)C(=O)O)cc3)c2c(=O)[nH]1`: the Potency entry in experiment [1], in experiment [2], in experiment [3], in experiment [4], in experiment [5] and in experiment [7] was “inactive” each time. Moreover, the Potency result in experiment [8] was “inactive”. Besides, the max activation in experiment [6] was -1.09%.
Turning to `CC(C)=CCC/C(C)=C/C=C/C(C)=C/C=C/C(C)=C/C=C/C=C(C)/C=C/C=C(C)/C=C/C=C(\C)CCC=C(C)C`, the Potency entry in experiment [1], in experiment [2], in experiment [3], in experiment [5], in experiment [7] and in experiment [8] was “inactive” throughout. For the same compound, in experiment [6], the max activation was 2.83%.
As to `CCC(=O)O[C@@H]1CC(=O)O[C@H](C)C/C=C/C=C/[C@H](O)[C@H](C)C[C@H](CC=O)[C@H](O[C@@H]2O[C@H](C)[C@@H](O[C@H]3C[C@@](C)(O)[C@@H](OC(=O)CC)[C@H](C)O3)[C@H](N(C)C)[C@H]2O)[C@H]1OC`, the Potency result in experiment [1], in experiment [2], in experiment [3], in experiment [5], in experiment [7] and in experiment [8] was “inactive” throughout. Besides, the max activation in experiment [6] is -4.74%.
In the case of `COc1ccc(-c2noc(CC(=O)O)c2-c2ccc(OC)cc2)cc1`, the Potency result in experiment [1], in experiment [2], in experiment [3], in experiment [5], in experiment [7] and in experiment [8] was “inactive” throughout. Further, the max activation in experiment [6] was -3.32%.
For `CCCCC/C=C\C/C=C\C/C=C\CCCCC(=O)O`, the Potency entry in experiment [1], in experiment [2], in experiment [3], in experiment [5], in experiment [7] and in experiment [8] was “inactive” in each case. Further, the max activation in experiment [6] is -0.879%.
With `O=C1N=C2SCCN2C(=O)C1Cc1ccc(Cl)cc1` (stereo unspecified), the Potency entry in experiment [5], in experiment [7] and in experiment [8] was “inactive” throughout. Further, in experiment [6], the max activation was -2.07%.
For `O=[N+]([O-])c1c(Cl)cccc1-c1c[nH]cc1Cl`, the Potency result in experiment [5] is “inactive”. For the same compound, in experiment [6], the max activation is 9.62%. For the same compound, the Potency in experiment [7] is 11.2 µM (active); in experiment [8] it was 14.1 µM (active).
For `CO/N=C(\C(=O)N[C@@H]1C(=O)N2C(C(=O)O)=CCS[C@H]12)c1csc(N)n1`, the Potency entry in experiment [1], in experiment [2], in experiment [3], in experiment [4], in experiment [5] and in experiment [7] was “inactive” each time. In addition, the Potency result in experiment [8] is “inactive”. The max activation in experiment [6] is -4.38%.
Consider `C=CC[C@@H]1/C=C(\C)C[C@H](C)C[C@H](OC)[C@H]2O[C@@](O)(C(=O)C(=O)N3CCCC[C@H]3C(=O)O[C@H](/C(C)=C/[C@@H]3CC[C@@H](O)[C@H](OC)C3)[C@H](C)[C@@H](O)CC1=O)[C@H](C)C[C@@H]2OC`, for which the Potency result in experiment [1], in experiment [2], in experiment [3], in experiment [5], in experiment [7] and in experiment [8] was “inactive” in each case. Also, the max activation in experiment [6] is -13.2%.
Regarding `CS(=O)(=O)c1ccc(C2=C(c3ccccc3)C(=O)OC2)cc1`, the Potency entry in experiment [1], in experiment [2], in experiment [3], in experiment [4], in experiment [5] and in experiment [7] was “inactive” throughout. For the same compound, the Potency result in experiment [8] was “inactive”. Further, the max activation in experiment [6] was -0.681%.
Take `[O]=[Bi][O][Bi]=[O]`: the Potency entry in experiment [1], in experiment [2], in experiment [3], in experiment [5], in experiment [7] and in experiment [8] was “inactive” throughout. Moreover, in experiment [6], the max activation was -2.85%.
Take `OCC(S)CS` (stereo unspecified): the Potency result in experiment [1], in experiment [2], in experiment [3], in experiment [5], in experiment [7] and in experiment [8] was “inactive” each time. Moreover, in experiment [6], the max activation was -4.08%.
For `CC(=O)Oc1cccc(C(=O)O)c1OC(C)=O`, the Potency entry in experiment [1], in experiment [2], in experiment [3], in experiment [4], in experiment [5] and in experiment [7] was “inactive” throughout. Further, the Potency entry in experiment [8] was “inactive”. Also, the max activation in experiment [6] was -1.97%.
Consider `COc1cc(/C=C/C(=O)N2CCN(CC(=O)N3CCCC3)CC2)cc(OC)c1OC`, for which the Potency entry in experiment [1], in experiment [2], in experiment [3], in experiment [4], in experiment [5] and in experiment [7] was “inactive” each time. Besides, in experiment [8], the Potency entry is “inactive”. Also, in experiment [6], the max activation was 0.536%.
Take `NCCCC[C@H](N)C(=O)O`: the Potency result in experiment [1], in experiment [2], in experiment [3], in experiment [4], in experiment [5] and in experiment [7] was “inactive” in each case. The Potency entry in experiment [8] was “inactive”. Moreover, the max activation in experiment [6] was -0.992%.
For `Cc1cccc(C)c1NC(=O)NC1=CCCN1C`, the Potency entry in experiment [1], in experiment [2], in experiment [3], in experiment [4], in experiment [5] and in experiment [7] was “inactive” each time. The Potency result in experiment [8] is “inactive”. The max activation in experiment [6] is -2.14%.
Regarding `CN[C@@H]1[C@H](O[C@H]2[C@H](O[C@H]3[C@H](O)[C@@H](O)[C@H](N=C(N)N)[C@@H](O)[C@@H]3N=C(N)N)O[C@@H](C)[C@]2(O)C=O)O[C@@H](CO)[C@H](O)[C@H]1O`, the Potency entry in experiment [1], in experiment [2], in experiment [3], in experiment [4], in experiment [5] and in experiment [7] was “inactive” each time. Besides, the Potency entry in experiment [8] was “inactive”. In experiment [6], the max activation is -1.83%.
For the compound `CCCCCCCCCCCCCCCC(=O)OC[C@@H](O)[C@H]1OC[C@H](O)[C@H]1O`, the Potency entry in experiment [1], in experiment [2], in experiment [3], in experiment [4], in experiment [5] and in experiment [7] was “inactive” throughout. The Potency entry in experiment [8] is “inactive”. Besides, the max activation in experiment [6] is 2.9%.
Turning to `CN(C)c1ccc(C(=C2C=CC(=[N+](C)C)C=C2)c2c(O)c(S(=O)(=O)[O-])cc3cc(S(=O)(=O)O)ccc23)cc1`, the Potency in experiment [1] was 29.8 µM (active); in experiment [3] it was 26.6 µM (active). In addition, the Potency result in experiment [2], in experiment [4], in experiment [5], in experiment [7] and in experiment [8] was “inactive” each time. The max activation in experiment [6] is -15.3%.
Consider `CC(C)(C)c1ccc(CN2CCN(C(c3ccccc3)c3ccc(Cl)cc3)CC2)cc1` (stereo unspecified), for which the Potency entry in experiment [1], in experiment [2], in experiment [3], in experiment [4], in experiment [5] and in experiment [7] was “inactive” in each case. The Potency entry in experiment [8] is “inactive”. The max activation in experiment [6] is 10.7%.
Consider `C[C@H](O)[C@H](O)[C@H]1CNc2nc(N)[nH]c(=O)c2N1`, for which the Potency entry in experiment [1], in experiment [2], in experiment [3], in experiment [4], in experiment [5] and in experiment [7] was “inactive” throughout. The Potency result in experiment [8] is “inactive”. The max activation in experiment [6] was -2.27%.
For the compound `O=P(O)(O)OC[C@H]1O[C@](O)(COP(=O)(O)O)[C@@H](O)[C@@H]1O`, the Potency entry in experiment [1], in experiment [2], in experiment [3], in experiment [4], in experiment [5] and in experiment [7] was “inactive” in each case. In addition, the Potency result in experiment [8] is “inactive”. The max activation in experiment [6] is -2.72%.
